These sequences were tested on PPARa:RXRa (NR concentration 270 nM, RXRa partner concentration 90 nM) (assay: PBM binding z-score (relative to random genomic background probes); higher = stronger binding; sequences stand for … in GC…GCGATTGACAGCGTAGAATGAAGG).
Procedure, shortened: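 Each nuclear receptor dimer, without ligand, was incubated for 1 h on custom Agilent 4×180K protein-binding microarrays. Binding was detected with antibodies against each partner (one per run), and scanned fluorescence was regression-normalized. The binding z-scores are referenced to random human genomic background probes.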
Work on TCGACTAGGTTACGGGGGCATTCAGGGATGAAGA yielded a PBM binding z-score of 4.29. Work on CTATGTAGGTTAAGGGGGACATTCAGTTTGAAAG yielded a PBM binding z-score of 5.12. For CCGAGTAGGTTAGGAGGGGGCATTCAGTGCGAAT, the PBM binding z-score was 2.86. CTGTGTAGGTTAAGGGGGTCATTCAGTTTGAAAG gave a PBM binding z-score of 5.67. In the case of CTATGTAGGTTAAGGGGGTCACTCAGTTTGAAAG, the PBM binding z-score is reported as 5.91. TCGAGTAGGTTAAGGGGGCATTCAGGGATGAAGA was tested, and the PBM binding z-score was 3.99. In the case of TCGAGTTGGTTACGGGGGCATTCAGGGATGAAGA, the PBM binding z-score is reported as 2.89. TCGAGTAGTTTACGGGGGCATTCAGGGATGAAGA was tested, and the PBM binding z-score was 2.69. In the case of TCGAGTAGGTTACGGGGGCATGCAGGGATGAAGA, the PBM binding z-score is reported as 4.27. In the case of CCGAGTAGGGTACGAGGGGGCATTCAGTGCGAAT, the PBM binding z-score is reported as 2.53. CCGAGTAGGTTACGAGGGGGAATTCAGTGCGAAT gave a PBM binding z-score of 2.28. Sequence CCGAGTAGGTTACAAGGGGGCATTCAGTGCGAAT has a PBM binding z-score of 3.41. Work on CTATGTAGGTTAAGGGGATCATTCAGTTTGAAAG yielded a PBM binding z-score of 3.77. TCGAGTAGGTTACGGGCGCATTCAGGGATGAAGA gave a PBM binding z-score of 1.4. With TCGAGTAGGTTACGGGGGCATTTAGGGATGAAGA the PBM binding z-score was 4.52. CTATGTAGGTTTAGGGGGTCATTCAGTTTGAAAG showed a PBM binding z-score of 5.41. With TCGAGTAGGTTACGGGGGCATTCCGGGATGAAGA the PBM binding z-score was 4.29. With TCGAGTAGGTTACCGGGGCATTCAGGGATGAAGA the PBM binding z-score was 2.27. TCGAGTAGGTGACGGGGGCATTCAGGGATGAAGA was tested, and the PBM binding z-score was 3.82. CCGAGTAGGTTACGAGGTGGCATTCAGTGCGAAT showed a PBM binding z-score of 1.61. With CTATGTAGGGTAAGGGGGTCATTCAGTTTGAAAG the PBM binding z-score was 6.11. CTATGTAGGTTCAGGGGGTCATTCAGTTTGAAAG was tested, and the PBM binding z-score was 5.86. Work on CCGAGTAGTTTACGAGGGGGCATTCAGTGCGAAT yielded a PBM binding z-score of 2.17. For CCGAGTAGGTTACGAGGGTGCATTCAGTGCGAAT, the PBM binding z-score was 1.8. TCGAGTAGGTTACGGGGGCATTCAAGGATGAAGA gave a PBM binding z-score of 4.27. With CTATGTACGTTAAGGGGGTCATTCAGTTTGAAAG the PBM binding z-score was 5.53. Sequence TCGAGTAGGTTACGGGGGCTTTCAGGGATGAAGA has a PBM binding z-score of 3.23. With CCGAGTAGGTTACGAGGGGGCATTCTGTGCGAAT the PBM binding z-score was 3.38. Work on TCGCGTAGGTTACGGGGGCATTCAGGGATGAAGA yielded a PBM binding z-score of 4.31. In the case of TCGAGTAGGTTACGGGGGCATTCATGGATGAAGA, the PBM binding z-score is reported as 4.29. CTATGTAGGTTAAGGGGGTCATTCACTTTGAAAG was tested, and the PBM binding z-score was 5.91. CCGAGTATGTTACGAGGGGGCATTCAGTGCGAAT showed a PBM binding z-score of 2.28. Work on CTATGTAGGTTAAGGGCGTCATTCAGTTTGAAAG yielded a PBM binding z-score of 3.53. CCGAGTAGGTTACGAGGGGGCAGTCAGTGCGAAT gave a PBM binding z-score of 3.14. CTATGTCGGTTAAGGGGGTCATTCAGTTTGAAAG was tested, and the PBM binding z-score was 5.65. TCGAGTAGGTTAGGGGGGCATTCAGGGATGAAGA was tested, and the PBM binding z-score was 3.3. Work on CTTTGTAGGTTAAGGGGGTCATTCAGTTTGAAAG yielded a PBM binding z-score of 6.06. With TCGAGTAGGTTACGAGGGCATTCAGGGATGAAGA the PBM binding z-score was 2.58. TCGAGTAGGTTACGGAGGCATTCAGGGATGAAGA showed a PBM binding z-score of 1.57.
